Only some compounds are listed: those with a hit (about 2.3% of all), similar ones and a draw of the others.
GLD-1 TGE inh: GLD-1-TGE RNA interaction inhibition (C. elegans); inhibition, % at 5.96 µM; AID 2280; 320,000 compounds, 0.44% hits; purified GLD-1 + fluorescein TGE RNA, fluorescence polarization; Q17339;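 active = percent inhibition above a per-plate cutoff, the plate mean of test compounds plus 3 SD, cut at about 30% in these data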;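 also: 0% = DMSO wells with GLD-1 and probe and 100% = wells lacking GLD-1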
Target sequence (Q17339 whole entry, looked up): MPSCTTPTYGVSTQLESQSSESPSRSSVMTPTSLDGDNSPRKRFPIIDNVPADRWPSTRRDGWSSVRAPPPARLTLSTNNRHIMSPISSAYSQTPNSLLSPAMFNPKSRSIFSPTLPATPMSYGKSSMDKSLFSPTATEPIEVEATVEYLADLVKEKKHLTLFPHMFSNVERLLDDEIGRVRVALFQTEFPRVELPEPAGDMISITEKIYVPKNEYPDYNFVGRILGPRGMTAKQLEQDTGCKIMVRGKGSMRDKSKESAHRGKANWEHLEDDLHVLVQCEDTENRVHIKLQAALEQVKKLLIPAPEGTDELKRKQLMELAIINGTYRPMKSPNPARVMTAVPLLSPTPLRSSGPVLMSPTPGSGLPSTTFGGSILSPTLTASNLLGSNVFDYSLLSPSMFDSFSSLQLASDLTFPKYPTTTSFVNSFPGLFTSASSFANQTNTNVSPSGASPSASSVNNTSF
MCL1-BIM inh: MCL1-BIM-BH3 interaction inhibition (human); Q07820; GST-MCL1 / FITC-Bim-BH3 fluorescence polarization; inhibition, % at 10.9 µM; 320,000 compounds, 0.68% hits; AID 2057;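 active = inhibition above the mean inhibition of all tested compounds plus 3 SD, set per campaign, cut at about 40% in these data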;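 also: 0% = DMSO wells and 100% = unlabeled Bim-BH3 peptide control; higher means more loss of mP so more displacement of Bim peptide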
Mcl1-Bid inh: disrupts binding of human Mcl-1 to Bid peptide. TR-FRET Mcl-1/Bid-Dy647 peptide binding, 1536-well. AID 1021. Q07820. 220,000 compounds, 0.97% hits. inhibition, % at 21.7 µM;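 active = compounds that cut the binding signal by more than half at the single screening dose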;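 also: His-tagged Mcl-1 with europium anti-His antibody binding Bid BH3 peptide; 0% = Mcl-1 plus peptide wells and 100% = peptide-only wells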
Bim-Mcl-1: inhibitors of Bim-Mcl-1 interaction, human; Q07820; Bead-based flow cytometry, Bim peptide-Mcl-1 binding; inhibition, % at 10 µM; 190,000 compounds, 0.1% hits; AID 1009; in the data active = inhibition above about 40%;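 also: 0% = no compound tracer wells and 100% = peptide blocker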
Mcl1-Noxa inh: disrupts binding of human Mcl-1 to Noxa peptide. Q07820. TR-FRET Mcl-1/Noxa peptide binding, 2 h. inhibition, % at 21.7 µM. 220,000 compounds, 1.5% hits. AID 1022;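 active = compounds that cut the protein-peptide binding signal by more than 50% relative to plate controls in a single-dose test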;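 also: His-tagged Mcl-1 with rhodamine Noxa BH3 peptide and terbium anti-His antibody; 0% = Mcl-1 plus Noxa peptide wells and 100% = peptide-only wells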
BCLXL inh: Bcl-xL (human) inhibition | AID 2129 | Q07817 | 320,000 compounds, 0.7% hits | inhibition, % at 10.9 µM | GST-Bcl-xL / FITC-Bim BH3 peptide fluorescence polarization;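 active = inhibition above the mean of all tested compounds plus 3 SD, cutoff set per campaign, cut at about 30% in these data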;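 also: 0% = DMSO wells and 100% = unlabeled Bim-BH3 peptide competitor; inhibitors lower millipolarization by displacing the labeled peptide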
Target sequence (Q07817 whole entry, looked up): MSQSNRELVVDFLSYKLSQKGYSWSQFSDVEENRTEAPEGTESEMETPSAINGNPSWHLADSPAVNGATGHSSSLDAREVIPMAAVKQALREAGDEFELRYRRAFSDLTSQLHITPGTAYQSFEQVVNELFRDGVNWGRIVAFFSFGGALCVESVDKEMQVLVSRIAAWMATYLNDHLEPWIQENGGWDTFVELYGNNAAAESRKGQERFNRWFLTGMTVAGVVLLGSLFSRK
Starred values were filed as active, the others as inactive; x = no result shown; + = active, no number.

SMILES | GLD-1 TGE inh | MCL1-BIM inh | Mcl1-Bid inh | Bim-Mcl-1 | Mcl1-Noxa inh | BCLXL inh
O=C(O)/C=C/C(=O)NCCC(c1ccccc1)c1ccccc1 | 3 | 5 | -14 | x | 10 | 2
O=C(N[C@@H](Cc1ccccc1)C(=O)O)c1c(F)c(F)c(F)c(F)c1F | 7 | 7 | 3 | -5 | 9 | 2
C=CCn1c(SCC(=O)NC2CC2)nnc1C1CC1 | 1 | 1 | x | x | x | 2
O=C(Nc1ccc(O)c(-c2nc3ccccc3s2)c1)c1cccs1 | 2 | 1 | -56 | 0 | -217 | 5
COc1ccc(-c2nnc(Nc3nc4c(OC)cccc4s3)o2)cc1 | -2 | 20 | 56* | -3 | 57* | 20
Cc1ccc2nc(-c3ccc(SCC(=O)O)nc3)[nH]c2c1 | 2 | 6 | -4 | 1 | 31 | 1
CN(C)c1ccc(NC(=O)C(=O)C2C(=O)Nc3ccccc32)cc1 (stereo not given) | 1 | 3 | -12 | x | 14 | 5
CCCCC(=O)NCc1ccc2c(c1)cc(C)n2C | 14 | 14 | -66 | 0 | -18 | 12
CCOc1ccc(C(=O)Nc2cc(NC(=O)c3ccc(OCC)c(Cl)c3)cc(C(=O)O)c2)cc1Cl | x | x | 5 | -2 | 84* | x
CC(=O)n1cc(Nc2ccc([N+](=O)[O-])cc2)c2ccccc21 | -3 | 9 | 20 | 0 | 65* | 5
O=C(CCCN1C(=O)/C(=C/c2cccs2)SC1=S)Nc1ccc(O)c(C(=O)O)c1 | x | x | -65 | 1 | 38 | x
CC(C)Oc1ccc(CN2CCCC(CO)(Cc3ccc(F)cc3)C2)cc1 (stereo not given) | 5 | 46* | x | x | x | 36*
O=c1cc(CO)oc(C(Nc2ccccn2)c2ccc(C(F)(F)F)cc2)c1O (stereo not given) | 0 | 24 | 18 | -2 | 37 | 7
N#C/C(=C\c1ccccc1Cl)C(=O)Nc1ccccn1 | -2 | 7 | x | x | x | 7
Cc1ccc(O)c(NC2=C(Cl)C(=O)N(Cc3ccccc3)C2=O)c1 | x | x | 56* | 33 | 88* | x
CCOC(=O)C1=C(COC(=O)c2ccccc2OC(F)F)NC(=O)NC1C (stereo not given) | 2 | 0 | x | x | x | -3
CCCCOc1ccc(C(=O)NCC(=O)NNC(=O)C2COc3ccccc3O2)cc1 (stereo not given) | 2 | 1 | x | x | x | 0
Cc1[nH]n(-c2ncc(-c3ccccc3)s2)c(=O)c1C(c1ccc(Br)cc1)C(C#N)C#N (stereo not given) | 10 | 4 | 28 | -6 | 78* | 9
CC(=O)Nc1ccc(C(=O)Nc2cccc(-c3cnc4ccccc4n3)c2)cc1 | x | x | 11 | -321 | 76* | x
CN(C)CCCNc1oc(-c2ccccc2)nc1C#N | -1 | 5 | -20 | -2 | 53* | 4
Clc1ccc(OCCCNCc2ccccc2)c(Br)c1 | -1 | -5 | 70* | -5 | 21 | -4
Nc1c(S(=O)(=O)c2ccccc2)c2nc3ccccc3nc2n1CCN1CCOCC1 | -8 | 17 | -11 | -2 | 28 | 11
COc1cccc(OC)c1C(=O)Nc1ccc(C(=O)NCc2ccccc2)cc1 | 2 | -2 | x | x | x | -2
COc1ccc(-c2nc(-n3c(C)c(C(C)=O)c(C(C)=O)c3C)sc2C)cc1 | -1 | 2 | 98* | -2 | 12 | 4
O=C(/C=C/c1ccc(Br)o1)NCc1ccccc1 | 10 | 11 | 16 | -1 | 72* | -14
SMILES | GLD-1 TGE inh | MCL1-BIM inh | Mcl1-Bid inh | Bim-Mcl-1 | Mcl1-Noxa inh | BCLXL inh
O=C(O)C1CCC(N2C(=O)C3C4CCC(C4)C3C2=O)CC1 (stereo not given) | -10 | 2 | -37 | -1 | -4 | 6
Cc1cccc(N2CCN(C(=S)Nc3ccc4nc(N5CCN(C)CC5)cc(C)c4c3)CC2)c1C | x | x | 85* | -2 | 48 | x
Fc1ccc(CSc2ccc(-c3ccco3)nn2)cc1 | 1 | 10 | 61* | -4 | 4 | 8
COc1cc(-c2cc(-c3ccc(O)cc3)nc(N)c2C#N)ccc1O | -8 | 1 | -29 | 9 | 31 | 1
COc1cccc(C(=O)N2CCN(C3CCC(c4ccccc4)CC3)CC2)c1OC (stereo not given) | 3 | 1 | 55* | 0 | 7 | 3
CCCNC(=O)c1ccc2c(=O)n3c(-c4ccc(C)cc4)csc3nc2c1 | -6 | 4 | -3 | x | -59 | 11
Clc1ccc(SCCn2ccnc2)cc1 | -2 | 3 | 67* | 0 | 6 | 5
Cc1ccc(-c2cc(C(=O)N3CCN(c4ncccn4)CC3)c3cc(Br)ccc3n2)o1 | 3 | 18 | 21 | 4 | 79* | 7
Cc1ccc(S(=O)(=O)c2c(N)n(CCN3CCOCC3)c3nc4ccccc4nc23)cc1C | 0 | 8 | 5 | 2 | -60 | 6
CC(CCc1ccccc1)NC(=O)c1ccc(F)cc1 (stereo not given) | 6 | 3 | x | x | x | 5
CCOc1cc(/C=N/Nc2nc(-c3cccs3)c(NC(C)=O)s2)ccc1O | -8 | 4 | -81 | x | 101* | 2
O=[N+]([O-])c1cccc(S(=O)(=O)Nc2ccc(Cc3ccncc3)cc2)c1 | 1 | -1 | -11 | x | 25 | -4
O=C(Nc1ccc(O)c(-c2nc3ccccc3s2)c1)c1cc(=O)c2ccccc2o1 | 4 | -5 | 52* | -7 | 51* | 2
CC1(C)Oc2ccc3ccc(=O)oc3c2/C(=C/NNC(N)=O)C1=O | 2 | 0 | x | x | x | -1
CCC(=O)N1CCN(CCN=CC2=C(O)CC(c3ccc(OC)cc3)CC2=O)CC1 (stereo not given) | -3 | -1 | -11 | -3 | -4 | -2
CC(=O)c1cccc(NC(=O)Nc2cc3sccc3n2C)c1 | 2 | 28 | -32 | 0 | 71* | 26
C[N+]1(CCC(=O)c2ccccc2)CCCCC1 | -2 | -18 | 56* | -3 | -12 | -12
Brc1ccc(C2=CC(c3cccs3)n3ncnc3N2)cc1 (stereo not given) | 151* | + | -46 | -5 | -18 | 168*
COc1cc(/C=C2\CC/C(=C\c3cc(OC)c(O)c(OC)c3)C2=O)cc(OC)c1O | -41 | -56 | -2 | 17 | 101* | -31
O=C(O)CCCNc1cc(N2CCC3(CC2)OCCO3)c2noc3c2c1C(=O)c1ccccc1-3 | 21 | 90* | -16 | 24 | 89* | 71*
Cc1ccc(C(=O)NNC(=O)CCC(=O)Nc2cc(C)on2)cc1 | 2 | 14 | 86* | -4 | 4 | 2
CCOC(=O)c1nc(C)sc1-c1ccnn1S(=O)(=O)c1ccc(C)cc1 | 2 | 2 | 69* | x | 0 | 2
Oc1ccccc1Nc1nc(NCc2ccccc2)c2ccccc2n1 | 7 | 9 | -20 | -4 | 59* | 1
NC(=O)c1sc(=S)n2c1[nH]c(=O)c1sccc12 | 2 | 6 | -33 | -1 | 25 | 11

Screening results deposited in PubChem by several laboratories.
